According to PubChem BioAssay:
Active and inactive are the calls of the source. Unless noted, no rule for the calls is given here.

How the values were obtained:
[1] = compounds binding Alexa647 anti-His antibody – biochemical, small-molecule microarray, 635 nm fluorescence, artefact control for SMM control protein annotation, primary screen (AID 1128); details: higher = more signal;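 also: score merges feature fluorescence with signal-to-noise for each printed compound spot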
[2] = tested on: Human papillomavirus type 1a E7 protein (residues 1-88); test: HPV1a E7 small-molecule binders, primary screen, biochemical, small-molecule microarray, residues 1-88, 635 nm (AID 1129); details: small-molecule microarray binding, fluorescence 635 nm; higher = more signal
[3] = biological target: Focal adhesion kinase 1 (Homo sapiens) (UniProt Q05397); test: PTK2 protein binding on printed compound slides – biochemical, small-molecule microarray, 635/667 nm fluorescence, BSA, DTT, primary screen (AID 1130); details: 635 nm fluorescence, higher = more signal;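 also: composite of spot emission at 667 nm and signal to noise over triplicate slides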
[4] = tested on: Fibrinogen (Alexa647-labelled); test: Alexa647-fibrinogen binding to printed small molecules – biochemical, small-molecule microarray, 635/667 nm fluorescence, artefact control for SMM control-protein annotation, profiling panel (AID 1131); details: fibrinogen-A647 binding fluorescence, higher = more signal;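 also: z-score merges 667 nm fluorescence with per-spot signal-to-noise over triplicate slides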
[5] = biological target: Follistatin (Homo sapiens) (UniProt P19883); test: FST protein binding to printed compounds – biochemical, small-molecule microarray, 635/667 nm fluorescence, primary screen (AID 1132); details: 635 nm fluorescence, higher = more signal
[6] = biological target: Fibroblast growth factor 2 (Homo sapiens) (UniProt P09038); test: basic fibroblast growth factor binding to printed compounds – biochemical, small-molecule microarray, 635/667 nm fluorescence, primary screen (AID 1133); details: FGF2, fluorescence 635/667, higher = more signal
[7] = JC-1 mitochondrial potential readout, lung cancer cells – cell-based, A549, JC-1 fluorescence, basal, 24 h, 100 nL, profiling panel (AID 1138); details: higher = more signal;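 also: A549 lung adenocarcinoma cells under basal conditions with no added stimulus; test concentration not given here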
Lefty1 = Lefty1 protein binding to printed compounds – biochemical, small-molecule microarray, 635/667 nm fluorescence, primary screen (AID 1139); details: fluorescence 635/667, higher = more signal
[8] = tested on: wheat germ agglutinin (Triticum aestivum), Alexa647-labelled; test: Alexa647-WGA lectin binding to printed small molecules – biochemical, small-molecule microarray, 635/667 nm fluorescence, artefact control for SMM control-protein annotation, profiling panel (AID 1140); details: WGA-A647 binding, 635 nm fluorescence, higher = more signal;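 also: score merges 667 nm feature emission with signal to noise over triplicate slides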
[9] = biological target: Luciferin 4-monooxygenase (Photinus pyralis) (UniProt P08659); test: inhibition of purified Photinus pyralis luciferase – biochemical, luminescence, purified enzyme, 2006 set, primary screen (AID 1141); details: purified firefly luciferase, SteadyGlo luminescence, 30 min; higher = more signal, called active from +8 up or from −8 down;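 also: cell-free assay with purified firefly luciferase at 100 ng per well in PBS; test concentration not given here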
[10] = tested on: Wnt5a (protein binding on small-molecule microarray); test: small molecules binding Wnt5a protein – biophysical, small-molecule microarray, 635/667 nm fluorescence, primary screen (AID 1142); details: 635 nm fluorescence, higher = more signal;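 also: fluorescence read at 667 nm with signal to noise per printed feature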
[11] = ATP-based viability of Huh7 replicon cells – cell-based, CellTiter-Glo luminescence, basal, 48 h, cytotoxicity control for HCV replication inhibitor project, primary screen (AID 1143); details: higher = more signal, called active from +8 up or from −8 down;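 also: Huh7 hepatoma cells carrying a hepatitis C replication reporter with no stimulus; test concentration not given here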
[12] = Pseudomonas biofilm growth suppression – PAO1 strain, BacTiter-Glo luminescence, LB-PBS, primary screen (AID 1144); details: P. aeruginosa PAO1 biofilm, 12 h, higher = more signal
[13] = basal CRE-LacZ reporter activity in PC12 – cell-based, unstimulated, primary screen (AID 1145); details: no forskolin, luminescence, 4.5 h, higher = more signal, called active from +8 up or from −8 down
[14] = forskolin-driven CRE-LacZ activity in PC12 – cell-based, CRE-LacZ reporter, forskolin-stimulated, primary screen (AID 1146); details: luminescence, 4.5 h, higher = more signal, called active from +8 up or from −8 down;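 also: PC12 cells with 6xCRE LacZ reporter stimulated by forskolin 10 µM; beta-galactosidase reporter signal reflecting CREB driven transcription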
[15] = biological target: Streptavidin (Streptomyces avidinii) (UniProt P22629); test: compounds binding control protein streptavidin – biophysical, small-molecule microarray, 635/667 nm fluorescence, artefact control for SMM compound annotation, primary screen (AID 1147); details: higher = more signal;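 also: signal reflects streptavidin binding to arrayed compounds as a control protein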
[16] = probe aInhba binding on compound microarray – biochemical, small-molecule microarray, 635/667 nm fluorescence, primary screen (AID 1148); details: higher = more signal;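 also: score merges 667nm spot fluorescence with signal-to-noise for antibody binding to printed compounds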
Torsin-1A (Homo sapiens) [17] = biological target: Torsin-1A (Homo sapiens) (UniProt O14656); test: TOR1A wild-type binding on microarray – cell lysate, small-molecule microarray, lysate, 635/667 nm, primary screen (AID 1149); details: COS7 hTOR1A-WT lysate, 635 nm fluorescence, higher = more signal
Torsin-1A (Homo sapiens) [18] = biological target: Torsin-1A (Homo sapiens) (UniProt O14656); test: torsin A mutant lysate binding on microarrays – cell lysate, small-molecule microarray, COS7 lysate, 635/667 nm fluorescence, primary screen (AID 1150); details: COS7 hTOR1A mutant lysate, 635 nm fluorescence, higher = more signal;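 also: score pools 667 nm emission and signal to noise measuring lysate protein binding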
[19] = tested on: Sonic hedgehog protein (Shh); test: Sonic hedgehog microarray binding compounds – biochemical, small-molecule microarray, 635/667 nm fluorescence, primary screen (AID 1151); details: 635 nm fluorescence, higher = more signal;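 also: Shh protein binding to compounds spotted on small-molecule microarray slides; score combines spot fluorescence intensity with signal-to-noise across triplicate slides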

Sequence of Follistatin (Homo sapiens) (P19883 whole entry, looked up): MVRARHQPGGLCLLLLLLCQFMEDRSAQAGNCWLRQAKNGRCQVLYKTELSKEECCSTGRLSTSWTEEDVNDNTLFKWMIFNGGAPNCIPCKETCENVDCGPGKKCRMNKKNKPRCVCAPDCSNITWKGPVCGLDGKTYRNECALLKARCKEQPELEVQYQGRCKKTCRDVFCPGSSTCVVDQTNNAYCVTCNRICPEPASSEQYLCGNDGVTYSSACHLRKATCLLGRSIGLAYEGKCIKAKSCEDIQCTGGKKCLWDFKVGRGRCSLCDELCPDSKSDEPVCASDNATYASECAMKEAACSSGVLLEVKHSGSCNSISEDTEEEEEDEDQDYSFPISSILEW
Sequence of Luciferin 4-monooxygenase (Photinus pyralis) (P08659 whole entry, looked up): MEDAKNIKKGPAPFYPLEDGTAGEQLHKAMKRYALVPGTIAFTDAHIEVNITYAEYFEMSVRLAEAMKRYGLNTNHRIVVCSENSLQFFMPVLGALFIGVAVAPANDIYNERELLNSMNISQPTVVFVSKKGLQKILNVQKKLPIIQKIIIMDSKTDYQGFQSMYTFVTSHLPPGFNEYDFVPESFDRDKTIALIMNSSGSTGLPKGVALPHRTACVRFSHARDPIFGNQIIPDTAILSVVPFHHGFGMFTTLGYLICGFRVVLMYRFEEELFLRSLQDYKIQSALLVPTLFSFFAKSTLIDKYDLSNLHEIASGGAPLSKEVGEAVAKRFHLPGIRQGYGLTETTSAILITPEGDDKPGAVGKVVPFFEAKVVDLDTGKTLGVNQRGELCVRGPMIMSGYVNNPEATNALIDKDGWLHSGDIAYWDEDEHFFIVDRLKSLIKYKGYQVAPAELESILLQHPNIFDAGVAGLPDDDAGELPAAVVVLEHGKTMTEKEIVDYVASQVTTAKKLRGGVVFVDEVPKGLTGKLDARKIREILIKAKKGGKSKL
Sequence of Focal adhesion kinase 1 (Homo sapiens) (Q05397 whole entry, looked up): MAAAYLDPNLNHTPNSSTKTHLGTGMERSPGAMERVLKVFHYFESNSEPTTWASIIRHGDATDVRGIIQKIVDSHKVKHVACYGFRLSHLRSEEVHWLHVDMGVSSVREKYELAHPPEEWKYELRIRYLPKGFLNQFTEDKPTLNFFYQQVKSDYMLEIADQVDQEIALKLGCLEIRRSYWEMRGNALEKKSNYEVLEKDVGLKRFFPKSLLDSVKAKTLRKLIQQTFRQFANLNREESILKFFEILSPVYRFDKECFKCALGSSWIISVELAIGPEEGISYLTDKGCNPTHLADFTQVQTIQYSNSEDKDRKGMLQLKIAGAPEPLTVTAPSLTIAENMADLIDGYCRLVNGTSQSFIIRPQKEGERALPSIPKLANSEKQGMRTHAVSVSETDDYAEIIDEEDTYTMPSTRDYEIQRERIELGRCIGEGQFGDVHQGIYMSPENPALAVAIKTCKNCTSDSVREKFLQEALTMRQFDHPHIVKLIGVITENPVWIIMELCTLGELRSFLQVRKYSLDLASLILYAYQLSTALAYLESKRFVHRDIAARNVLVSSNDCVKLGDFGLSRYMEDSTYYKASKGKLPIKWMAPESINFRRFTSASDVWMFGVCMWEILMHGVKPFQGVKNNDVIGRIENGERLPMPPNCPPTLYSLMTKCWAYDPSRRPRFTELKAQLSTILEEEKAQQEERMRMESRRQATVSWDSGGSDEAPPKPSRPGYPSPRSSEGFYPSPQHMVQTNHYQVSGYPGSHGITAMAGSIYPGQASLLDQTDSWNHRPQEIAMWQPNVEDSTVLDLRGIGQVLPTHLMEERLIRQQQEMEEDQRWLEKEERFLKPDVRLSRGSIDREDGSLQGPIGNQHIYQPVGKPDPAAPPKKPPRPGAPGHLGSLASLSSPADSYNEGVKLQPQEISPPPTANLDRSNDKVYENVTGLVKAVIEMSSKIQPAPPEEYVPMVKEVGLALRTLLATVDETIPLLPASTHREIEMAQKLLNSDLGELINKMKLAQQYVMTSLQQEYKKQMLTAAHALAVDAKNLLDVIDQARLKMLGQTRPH
Sequence of Torsin-1A (Homo sapiens) (O14656 whole entry, looked up): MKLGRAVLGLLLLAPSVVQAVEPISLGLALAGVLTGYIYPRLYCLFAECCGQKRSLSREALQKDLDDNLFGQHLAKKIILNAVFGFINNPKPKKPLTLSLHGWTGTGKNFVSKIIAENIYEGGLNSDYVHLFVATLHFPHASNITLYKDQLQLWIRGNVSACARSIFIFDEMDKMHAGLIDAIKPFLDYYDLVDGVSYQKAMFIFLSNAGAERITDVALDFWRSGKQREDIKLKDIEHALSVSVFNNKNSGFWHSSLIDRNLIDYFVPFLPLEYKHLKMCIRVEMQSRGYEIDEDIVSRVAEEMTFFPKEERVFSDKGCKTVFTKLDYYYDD
Sequence of Fibroblast growth factor 2 (Homo sapiens) (P09038 whole entry, looked up): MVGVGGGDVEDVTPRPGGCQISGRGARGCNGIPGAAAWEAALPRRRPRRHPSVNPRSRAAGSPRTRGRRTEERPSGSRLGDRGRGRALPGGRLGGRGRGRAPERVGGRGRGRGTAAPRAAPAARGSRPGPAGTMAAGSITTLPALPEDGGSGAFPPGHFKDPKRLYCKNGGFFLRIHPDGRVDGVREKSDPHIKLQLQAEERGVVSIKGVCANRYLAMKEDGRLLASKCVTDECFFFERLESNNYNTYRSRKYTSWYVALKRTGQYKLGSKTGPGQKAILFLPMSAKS
Sequence of Streptavidin (Streptomyces avidinii) (P22629 whole entry, looked up): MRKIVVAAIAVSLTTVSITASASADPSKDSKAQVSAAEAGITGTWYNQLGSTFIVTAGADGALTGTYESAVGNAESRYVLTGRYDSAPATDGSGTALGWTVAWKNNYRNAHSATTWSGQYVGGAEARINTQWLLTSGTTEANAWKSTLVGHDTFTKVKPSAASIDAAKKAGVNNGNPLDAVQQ

Structure (SMILES)	composite z-score [1]	composite z-score [2]	composite z-score [3]	composite z-score [4]	composite z-score [5]	composite z-score [6]	z-score [7]	composite z-score (Lefty1)	composite z-score [8]	z-score [9]	composite z-score [10]	z-score [11]	z-score [12]	z-score [13]	z-score [14]	composite z-score [15]	composite z-score [16]	composite z-score (Torsin-1A (Homo sapiens) [17])	composite z-score (Torsin-1A (Homo sapiens) [18])	composite z-score [19]
CC(C)CON=C1C[C@@H](O)[C@@H](O)[C@@H]2[C@@H]3C(=O)N(c4ccc(F)cc4F)C(=O)[C@@H]3CC[C@@H]12	0.663	0.105	0.156	0.699	0.585	0.508	-0.99	0.617	-0.0433	0.831 (inactive)	-0.0608	-3.38 (inactive)	-0.419 (inactive)	0.151 (inactive)	0.391 (inactive)	0.744	-0.0719	1.29	0.218	0.583
COc1ccc(COC(=O)NN=C2C[C@@H](O)[C@@H](O)[C@@H]3[C@@H]4C(=O)N(C(C)(C)C)C(=O)[C@@H]4CC[C@@H]23)cc1	0.839	0.656	-0.14	0.874	0.542	0.247	-0.367	0.548	0.608	0.137 (inactive)	0.211	0.22 (inactive)	0.224 (inactive)	0.973 (inactive)	0.384 (inactive)	0.244	0.0086	0.385	1.47	0.612
COc1cccc([C@H]2Oc3ccc(OC)cc3C(=NOCC[C@@H]3C=C[C@H](OC(C)=O)[C@@H](COC(C)=O)O3)[C@@H]2O)c1	-0.972	0.562	0.292	0.967	0.37	0.462	-0.806	0.329	0.274	1.14 (inactive)	0.0377	-0.0868 (inactive)	1.43 (inactive)	5.08 (inactive)	0.497 (inactive)	-0.112	-0.154	0.186	0.273	0.509
O=C(NN=C1C[C@@H](O)[C@@H](O)[C@@H]2[C@@H]3C(=O)N(Cc4ccccc4)C(=O)[C@@H]3CC[C@H]12)OCc1ccccc1	-0.136	-0.0677	0.0773	-0.265	0.387	0.388	0.101	0.617	0.0185	0.534 (inactive)	-0.014	-0.575 (inactive)	-0.281 (inactive)	0.0628 (inactive)	0.401 (inactive)	-0.0198	0.0406	0.726	0.983	1.06
COc1ccc(COC(=O)NN=C2C[C@@H](O)[C@@H](O)[C@@H]3[C@@H]4C(=O)N(C[C@@H]5CCCO5)C(=O)[C@@H]4CC[C@H]23)cc1	-0.156	-0.309	0.0444	-0.269	-1.13	-0.902	-0.252	-1.1	0.128	0.917 (inactive)	-0.109	0.338 (inactive)	0.296 (inactive)	0.159 (inactive)	-0.166 (inactive)	0.669	0.0275	-0.858	-0.48	-1.12
CC(=O)OC[C@H]1O[C@H](C#CCCc2ccccc2)C=C[C@@H]1OC(C)=O	0.538	-0.417	-0.34	0.884	0.518	0.461	0.0303	1.22	-0.225	-0.97 (inactive)	-0.0248	-1.42 (inactive)	1.34 (inactive)	-0.339 (inactive)	0.859 (inactive)	-0.0683	-0.0719	0.27	0.553	1.52
CO[C@@H]1COC(=O)[C@@H]2CCCN2C(=O)[C@@H](C)COC(=O)CCC[C@H]1C	0.176	0.0997	0.154	0.482	0.529	0.264	-0.601	0.486	0.2	0.173 (inactive)	-0.0105	-0.848 (inactive)	-0.506 (inactive)	0.355 (inactive)	-0.269 (inactive)	1.21	-0.153	1.21	0.241	1.18
CO[C@@H]1C=CCC(=O)N[C@@H](C)C(=O)OC[C@@H](NS(=O)(=O)c2ccc(C)cc2)[C@H](C)C=CCC(=O)OC[C@H]1C	-0.605	-0.56	-0.0987	-0.14	0.833	0.638	-0.198	0.841	0.326	-0.567 (inactive)	-0.0979	-1.03 (inactive)	0.225 (inactive)	0.155 (inactive)	-1.23 (inactive)	-0.536	-0.304	0.527	0.514	1.08
O=C1C[C@@H](O)[C@@H](O)[C@@H]2[C@@H]3C(=O)N(c4ccc(F)cc4F)C(=O)[C@@H]3CC[C@H]12	0.387	0.503	0.0336	0.428	0.549	0.401	-0.834	0.645	0.304	-0.211 (inactive)	0.0583	-1.24 (inactive)	0.0279 (inactive)	0.064 (inactive)	-0.13 (inactive)	0.234	-0.101	0.403	0.302	1.09
CSCC[C@@H]1NC(=O)CC=C[C@@H](C)COC(=O)[C@H](C)COC1=O	-1.14	-1.34	-0.697	-3.03	1.45	1.95	1.64	1.85	-0.663	-1.95 (inactive)	0.624	-1.67 (inactive)	-1.66 (inactive)	0.163 (inactive)	-0.925 (inactive)	-0.918	-0.17	3.64	3.77	2.45
